Measured values published in article PMC4552634, “A New Set of Chemical Starting Points with Plasmodium falciparum Transmission-Blocking Potential for Antimalarial Drug Discovery” (PLoS ONE, 2015).
In all, about 13,000 compounds went through this assay and about 3,200 (25%) showed an effect of 50% or more. This is one part of the list.

Test system: P. falciparum stage V gametocytes
Parameters: BacTiter-Glo ATP luminescence viability of purified stage V gametocytes in 384-well plates, per cent inhibition versus DMSO
Settings: 48 h, 5 µM; inhibitor

Structure (SMILES)	% Inhibition
CC(C)OC(=O)c1cccnc1SCC(=O)Nc1ccc(C(F)(F)F)cc1Cl [TCMDC-123575]	-93.91%
Cc1cccc(Nc2nc(N[C@@H]3CCCNC3)nc3cc[nH]c(=O)c23)c1 [TCMDC-134835]	-44.23%
Cc1ccc(-n2c(Cc3cccc4ccccc34)nnc2SCCC#N)c(C)c1 [TCMDC-123560]	-0.8399%
c1ccc2c(CNc3ccnc(NCc4cccc5ccccc45)n3)cccc2c1 [TCMDC-131861]	43.11%
O=C(Nc1ccc(F)cc1)NC1CCN(c2ccnc3ccccc23)C1 (stereo not shown) [TCMDC-133577]	52.59%
CCNc1cc(C(=O)N[C@@H](Cc2ccccc2)[C@H](O)CNC(C)CC(C)C)c(F)c(N2CCCCS2(=O)=O)c1 (stereo partly shown) [TCMDC-135167]	44.92%
N=C(N)c1ccc(NC(=O)c2cc(Sc3ccc(O)c(C(=O)Nc4ccc(C(=N)N)cc4)c3)ccc2O)cc1 [TCMDC-136287]	-39.81%
NCc1cccc(-c2cccc(CNC3CCN(Cc4ccccc4)CC3)c2)c1 [TCMDC-140477]	86.14%
Cc1ccc(CN(Cc2ccc(C(=O)N(C)C)cc2)Cc2ccc3c(c2)OCCO3)cc1C [TCMDC-136617]	24.15%
CC(C)CC(=O)N1CCNC[C@@H]1C(=O)NCCSCc1c(F)cccc1Cl [TCMDC-141243]	-23.04%
CCOC(=O)N1CCN(C(=O)Nc2ccc(Cl)cc2)CC1 [TCMDC-125820]	-28.23%
CCOc1ccccc1CCNC(C)Cc1ccc(C(=O)Nc2ccc(CC(C)NCCc3cccc(Cl)c3)cc2)cc1 (stereo not shown) [TCMDC-139805]	111.8%
COc1cc(-n2cnc3cc(-c4ccc([N+](=O)[O-])cc4)sc3c2=O)ccc1OCCN1CCCC1 [TCMDC-138916]	104.9%
CC[C@H]1CN2CC[C@@H]1C[C@H]2[C@H](O)c1cc(N2CCC(N3CCCCC3)CC2)nc2ccc(OC)cc12 [TCMDC-141442]	105.7%
COC(=O)[C@@H](NC(=O)[C@@H](Nc1ccc(C#N)c2ccccc12)C(C)(C)C)c1ccc(O)cc1 [TCMDC-136607]	78.97%
Cc1cccc2[nH]c(-c3cccc(-c4ccc(NC(=O)Nc5ccc(F)c(F)c5F)cc4)c3)nc12 [TCMDC-133225]	-8.037%
Cn1ccnc1CNC(=O)c1ccc(-c2cccc(-c3nc4cc(F)ccc4[nH]3)c2)cc1 [TCMDC-132354]	-5.334%
Cc1ccccc1OCCCN1CCN(CC(c2ccc(F)cc2)N2CCN(C(C)C)CC2)CC1 (stereo not shown) [TCMDC-135492]	-21.14%
N#Cc1cccc(C(=O)Nc2ccc(-c3ccc(CN4CCCC4)cc3)cc2)c1 [TCMDC-132596]	64.33%
CCc1cccc2c(C#N)cn(CC(=O)Nc3ccc(OC)cc3)c12 [TCMDC-123527]	78.76%
O=C(NC1CCCc2ccccc21)[C@@H]1CCCN1C(=O)c1ccc(O)c(-c2cccc([N+](=O)[O-])c2)c1 (stereo partly shown) [TCMDC-140798]	18.58%
COc1cc2nc(Nc3ccc4c(c3)OCCO4)nc(N)c2cc1OC.Cl [TCMDC-131882]	-45.81%

Structure (SMILES)	% Inhibition
O=C(Nc1ccc2c(c1)CN(Cc1ccc(N3CCCC3)o1)CCC2)c1ccoc1 [TCMDC-134723]	-9.381%
Oc1ccc(CCNc2nc(NCCCOc3ccccc3-c3ccc(F)cc3)nc(N3CCNCC3)n2)cc1 [TCMDC-134135]	12.8%
O=C(Nc1ccc(-c2ccc(-c3nc4ccccc4[nH]3)s2)cc1)Nc1ccc(F)c(F)c1F [TCMDC-133236]	-3.503%
CCNc1cc(C(=O)N[C@@H](Cc2ccccc2)[C@H](O)CNCc2ccc3c(c2)OCCO3)cc(N2CCCCS2(=O)=O)c1 [TCMDC-135189]	-0.5627%
CCn1c(Sc2ccc([N+](=O)[O-])c(C#N)c2)nnc1-c1ccc(Cl)cc1 [TCMDC-135235]	96.27%
CCc1ccc(C2=Nn3c(nnc3-c3cccs3)SC2)cc1 [TCMDC-124336]	80.16%
CCc1c[nH]c2c(N3CCCS3(=O)=O)cc(C(=O)N[C@@H](Cc3ccccc3)[C@H](O)CNC(C)(C)CCCC(C)C)cc12 [TCMDC-135168]	100.1%
O=C(NCCCN1CCCCC1)c1cccc(Nc2nccc(Nc3ccc(Oc4ccccc4)cc3)n2)c1 [TCMDC-138605]	-29.44%
COc1cc(Cc2cnc(N)nc2N)cc(OC)c1OCCNC(=O)[C@@H](N)CCC(=O)O [TCMDC-137685]	-2.761%
O=C(/C=C/c1ccc(Cl)c(Cl)c1)NCCCCCCN1CCCN(C(=O)Nc2ccc(F)c(Cl)c2)CC1 [TCMDC-135940]	14.82%
Cc1ccc(NC(=O)C2CCC2)cc1-c1ccc(C(=O)NCC2CC2)cc1 [TCMDC-138709]	-25.69%
Cc1cccc2[nH]cc(C3CCN(CC4CCC(NC(=O)/C=C/c5ccc(Cl)c(Cl)c5)CC4)CC3)c12 (stereo not drawn) [TCMDC-140137]	108%
CCNc1cc(C(=O)N[C@@H](Cc2ccccc2)[C@H](O)CN[C@@H]2CCc3ccccc32)cc(N2CCCC2=O)c1 [TCMDC-132414]	21.82%
CCCc1cc(Cc2cnc(N)nc2N)cc2c1OC(C)(C)C2 [TCMDC-138049]	-0.08597%
COc1ccc(-c2c(-c3ccc(OCc4ccccc4)cc3O)n[nH]c2C(F)(F)F)cc1 [TCMDC-124771]	-11.85%
Cc1cc(N)cc2[nH]c(-c3ccc(N)cc3)nc12 [TCMDC-124391]	-6.074%
O=C(Nc1ccc(CC(=O)N2CCc3cc(Cl)c(N4CCN(C/C=C/c5ccccc5)CC4)cc32)cc1)Nc1cccc([N+](=O)[O-])c1 [TCMDC-139475]	6.892%
CCOC(=O)NOC(C(=O)O)c1ccccc1 (stereo not drawn) [TCMDC-131406]	-4.765%
Cc1[nH]nc2ccc(-c3cc(OC[C@@H](N)Cc4ccccc4)cnc3-c3cc4ccccc4s3)cc12 [TCMDC-136352]	16.97%
CC(C)NC[C@@H](O)[C@H](Cc1ccccc1)NC(=O)c1cc2c3c(c1)c(C(C)C)cn3CCS(=O)(=O)N2C [TCMDC-135532]	49.45%
Cc1ccc(F)c(OCC2CCN(c3ccc(C(=O)NC4CC4)cn3)CC2)c1 [TCMDC-134037]	41.12%
